Columns and labels:
Assay in all cases: DAPPL (digital affinity profiling via proximity ligation, sequencing); 10 mM Tris-HCl pH 7.5, 50 mM NaCl, 1 mM DTT, 4% glycerol, room temperature, 30 min; GST-TFs on glutathione beads, 16-mer random dsDNA library, 0.1% formaldehyde crosslink after washing; high values mean tight binding
HSF1 = HSF1 (Homo sapiens, UniProt Q00613 1-529); conditions: protein: recombinant; tags: N-terminal GST; chain copies: 3; dsDNA, one strand shown
How it was run: (§1)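 Binding signal is each hexamer's read frequency for a factor divided by its frequency in the tag-only sample. The factors were GST-fused human transcription factors from yeast, captured on glutathione beads, DNA-barcoded and pooled with that sample. Pools were incubated with 200 nmole of a random double-stranded 16-mer DNA library in Tris/NaCl/DTT/glycerol buffer at room temperature for 30 min, then washed, crosslinked with 0.1% formaldehyde, proximity-ligated with BsaI/T4 ligase (1 h, 37 °C), PCR-amplified and sequenced on an Illumina NextSeq500.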

FLI1 = target: T1, FLI1 (Homo sapiens, UniProt Q01543 1-452); conditions: protein: recombinant; tags: N-terminal GST; dsDNA, one strand shown
T1 sequence: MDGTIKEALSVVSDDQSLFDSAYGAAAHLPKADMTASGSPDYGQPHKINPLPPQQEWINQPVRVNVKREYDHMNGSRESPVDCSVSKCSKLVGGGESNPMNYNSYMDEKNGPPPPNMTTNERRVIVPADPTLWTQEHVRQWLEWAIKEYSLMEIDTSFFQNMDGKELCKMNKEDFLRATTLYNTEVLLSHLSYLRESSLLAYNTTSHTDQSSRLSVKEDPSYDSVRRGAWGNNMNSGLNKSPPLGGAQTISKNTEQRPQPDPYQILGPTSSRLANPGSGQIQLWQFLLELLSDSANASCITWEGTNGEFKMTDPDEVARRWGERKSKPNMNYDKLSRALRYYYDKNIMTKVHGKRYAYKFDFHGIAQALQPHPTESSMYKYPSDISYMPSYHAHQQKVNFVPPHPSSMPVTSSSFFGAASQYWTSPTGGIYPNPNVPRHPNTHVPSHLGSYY
How it was run: as §1

GABPA = target: T2, GABPA (Homo sapiens, UniProt Q06546 1-454); conditions: protein: recombinant; tags: N-terminal GST; dsDNA, one strand shown
T2 sequence: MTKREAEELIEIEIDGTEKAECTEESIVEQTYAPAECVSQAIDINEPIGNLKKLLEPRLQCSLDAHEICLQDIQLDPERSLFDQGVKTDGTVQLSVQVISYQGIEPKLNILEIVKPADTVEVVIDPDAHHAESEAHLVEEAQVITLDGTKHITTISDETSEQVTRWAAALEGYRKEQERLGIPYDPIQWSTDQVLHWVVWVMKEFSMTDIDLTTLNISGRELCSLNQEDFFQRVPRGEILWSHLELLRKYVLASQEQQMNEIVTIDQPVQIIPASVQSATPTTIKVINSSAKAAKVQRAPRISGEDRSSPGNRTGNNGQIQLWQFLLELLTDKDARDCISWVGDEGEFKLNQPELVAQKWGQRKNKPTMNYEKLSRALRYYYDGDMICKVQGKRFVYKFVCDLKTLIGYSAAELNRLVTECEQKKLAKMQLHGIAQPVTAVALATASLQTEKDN
How it was run: as §1

ERG = target: T3, ERG (Homo sapiens, UniProt P11308 1-479); conditions: protein: recombinant; tags: N-terminal GST; dsDNA, one strand shown
T3 sequence: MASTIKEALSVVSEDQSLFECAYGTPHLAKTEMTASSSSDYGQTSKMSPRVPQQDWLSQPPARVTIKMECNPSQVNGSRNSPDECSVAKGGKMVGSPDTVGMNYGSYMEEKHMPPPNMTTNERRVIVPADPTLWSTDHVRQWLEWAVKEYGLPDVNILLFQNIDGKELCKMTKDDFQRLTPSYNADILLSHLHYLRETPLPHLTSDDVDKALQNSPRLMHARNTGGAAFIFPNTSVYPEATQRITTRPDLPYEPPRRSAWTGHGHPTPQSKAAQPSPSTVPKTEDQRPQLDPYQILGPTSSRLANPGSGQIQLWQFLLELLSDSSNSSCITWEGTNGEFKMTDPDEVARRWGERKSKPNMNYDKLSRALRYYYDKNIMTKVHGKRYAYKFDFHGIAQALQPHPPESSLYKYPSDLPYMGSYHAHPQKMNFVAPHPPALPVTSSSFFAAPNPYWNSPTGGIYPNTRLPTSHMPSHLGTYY
How it was run: as §1

ELF1 = ELF1 (Homo sapiens, UniProt P32519 1-619); conditions: protein: recombinant; tags: N-terminal GST; dsDNA, one strand shown
How it was run: as §1

SPIB = SPIB (Homo sapiens, UniProt Q01892 1-262); conditions: protein: recombinant; tags: N-terminal GST; dsDNA, one strand shown
How it was run: as §1

ELK3 = target: T4, ELK3 (Homo sapiens, UniProt P41970 1-407); conditions: protein: recombinant; tags: N-terminal GST; dsDNA, one strand shown
T4 sequence: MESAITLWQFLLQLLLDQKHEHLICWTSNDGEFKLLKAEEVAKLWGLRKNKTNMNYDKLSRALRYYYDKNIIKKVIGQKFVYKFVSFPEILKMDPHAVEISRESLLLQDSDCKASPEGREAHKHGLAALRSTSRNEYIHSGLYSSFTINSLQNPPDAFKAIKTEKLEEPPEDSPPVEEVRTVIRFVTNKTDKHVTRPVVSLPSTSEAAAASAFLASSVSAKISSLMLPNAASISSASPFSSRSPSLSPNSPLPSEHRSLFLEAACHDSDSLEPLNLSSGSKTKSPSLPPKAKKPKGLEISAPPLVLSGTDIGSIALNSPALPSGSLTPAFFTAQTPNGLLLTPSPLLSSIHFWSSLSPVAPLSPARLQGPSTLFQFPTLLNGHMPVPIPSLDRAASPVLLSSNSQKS
How it was run: as §1

FEV = target: T5, FEV (Homo sapiens, UniProt Q99581 1-238); conditions: protein: recombinant; tags: N-terminal GST; dsDNA, one strand shown
T5 sequence: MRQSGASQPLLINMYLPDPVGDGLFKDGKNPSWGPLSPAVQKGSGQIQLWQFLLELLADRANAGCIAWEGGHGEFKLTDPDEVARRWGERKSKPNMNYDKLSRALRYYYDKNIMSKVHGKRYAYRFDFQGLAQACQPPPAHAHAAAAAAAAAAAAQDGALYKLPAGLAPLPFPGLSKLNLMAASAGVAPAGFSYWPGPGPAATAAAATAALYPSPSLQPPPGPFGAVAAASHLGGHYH
How it was run: as §1

ELK4 = target: T6, ELK4 (Homo sapiens, UniProt P28324-2 1-405); conditions: protein: recombinant; tags: N-terminal GST; dsDNA, one strand shown
T6 sequence: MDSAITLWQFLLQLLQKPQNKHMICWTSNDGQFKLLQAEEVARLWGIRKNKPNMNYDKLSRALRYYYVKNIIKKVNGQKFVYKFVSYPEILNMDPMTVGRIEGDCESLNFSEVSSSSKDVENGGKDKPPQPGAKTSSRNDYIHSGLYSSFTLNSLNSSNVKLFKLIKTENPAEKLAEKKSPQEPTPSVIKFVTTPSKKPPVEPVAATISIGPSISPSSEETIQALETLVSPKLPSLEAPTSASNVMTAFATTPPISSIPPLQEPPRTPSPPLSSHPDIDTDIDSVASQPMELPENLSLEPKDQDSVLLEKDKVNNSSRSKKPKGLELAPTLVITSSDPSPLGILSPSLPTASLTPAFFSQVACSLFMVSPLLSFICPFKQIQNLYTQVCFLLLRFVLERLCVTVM
How it was run: as §1

ETV1 = ETV1 (Homo sapiens, UniProt P50549 1-477); conditions: protein: recombinant; tags: N-terminal GST; dsDNA, one strand shown
How it was run: as §1

ERF = target: T7, ERF (Homo sapiens, UniProt P50548 1-548); conditions: protein: recombinant; tags: N-terminal GST; dsDNA, one strand shown
T7 sequence: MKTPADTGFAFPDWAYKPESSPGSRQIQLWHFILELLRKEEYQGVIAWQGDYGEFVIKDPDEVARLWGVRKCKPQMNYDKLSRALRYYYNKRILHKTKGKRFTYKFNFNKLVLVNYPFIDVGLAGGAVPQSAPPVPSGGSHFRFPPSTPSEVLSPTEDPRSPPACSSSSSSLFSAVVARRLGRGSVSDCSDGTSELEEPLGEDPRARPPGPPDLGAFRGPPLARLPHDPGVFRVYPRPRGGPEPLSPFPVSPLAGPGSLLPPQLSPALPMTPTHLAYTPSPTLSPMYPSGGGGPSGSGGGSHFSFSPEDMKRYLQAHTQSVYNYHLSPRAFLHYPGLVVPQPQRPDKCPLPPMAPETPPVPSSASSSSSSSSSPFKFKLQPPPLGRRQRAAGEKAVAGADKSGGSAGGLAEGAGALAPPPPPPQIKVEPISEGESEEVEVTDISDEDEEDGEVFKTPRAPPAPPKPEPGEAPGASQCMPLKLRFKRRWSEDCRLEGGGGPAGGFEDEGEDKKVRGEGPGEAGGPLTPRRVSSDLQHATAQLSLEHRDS
How it was run: as §1

ETV3L = target: T8, ETV3L (Homo sapiens, UniProt Q6ZN32 1-361); conditions: protein: recombinant; tags: N-terminal GST; dsDNA, one strand shown
T8 sequence: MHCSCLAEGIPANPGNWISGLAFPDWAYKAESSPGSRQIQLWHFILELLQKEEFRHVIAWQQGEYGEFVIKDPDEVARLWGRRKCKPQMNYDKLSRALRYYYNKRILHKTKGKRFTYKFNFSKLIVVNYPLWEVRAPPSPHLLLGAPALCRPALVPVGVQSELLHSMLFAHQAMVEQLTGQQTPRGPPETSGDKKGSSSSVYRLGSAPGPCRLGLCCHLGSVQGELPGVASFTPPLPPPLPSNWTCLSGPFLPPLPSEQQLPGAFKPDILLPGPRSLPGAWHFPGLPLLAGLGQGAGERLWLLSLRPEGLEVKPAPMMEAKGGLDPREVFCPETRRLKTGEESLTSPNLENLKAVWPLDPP
How it was run: as §1

ETS2 = target: T9, ETS2 (Homo sapiens, UniProt P15036 1-469); conditions: protein: recombinant; tags: N-terminal GST; dsDNA, one strand shown
T9 sequence: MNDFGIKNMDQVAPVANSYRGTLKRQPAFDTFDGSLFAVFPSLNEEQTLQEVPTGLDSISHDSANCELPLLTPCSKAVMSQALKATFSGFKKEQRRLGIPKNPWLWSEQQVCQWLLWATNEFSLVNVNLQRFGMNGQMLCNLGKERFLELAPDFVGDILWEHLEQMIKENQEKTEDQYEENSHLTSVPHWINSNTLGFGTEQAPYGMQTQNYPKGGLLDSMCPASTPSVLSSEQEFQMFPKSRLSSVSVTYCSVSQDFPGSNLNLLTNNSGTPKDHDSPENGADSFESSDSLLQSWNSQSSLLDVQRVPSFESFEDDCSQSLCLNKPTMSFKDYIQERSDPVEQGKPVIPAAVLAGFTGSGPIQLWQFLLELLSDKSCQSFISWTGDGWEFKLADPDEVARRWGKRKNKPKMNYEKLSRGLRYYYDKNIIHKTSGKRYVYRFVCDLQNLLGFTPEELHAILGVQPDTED
How it was run: as §1

SPDEF = target: T10, SPDEF (Homo sapiens, UniProt O95238 1-335); conditions: protein: recombinant; tags: N-terminal GST; dsDNA, one strand shown
T10 sequence: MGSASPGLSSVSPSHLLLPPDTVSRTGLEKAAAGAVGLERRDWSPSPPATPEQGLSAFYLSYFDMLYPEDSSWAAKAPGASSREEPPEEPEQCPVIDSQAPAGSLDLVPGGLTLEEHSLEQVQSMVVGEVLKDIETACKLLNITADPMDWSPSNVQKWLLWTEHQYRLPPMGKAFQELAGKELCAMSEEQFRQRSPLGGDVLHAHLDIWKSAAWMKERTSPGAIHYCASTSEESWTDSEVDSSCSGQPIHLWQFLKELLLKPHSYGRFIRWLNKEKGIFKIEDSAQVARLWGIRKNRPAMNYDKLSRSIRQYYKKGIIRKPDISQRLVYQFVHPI
How it was run: as §1

Chain of HSF1 (Q00613 whole entry, the tested form may be a part): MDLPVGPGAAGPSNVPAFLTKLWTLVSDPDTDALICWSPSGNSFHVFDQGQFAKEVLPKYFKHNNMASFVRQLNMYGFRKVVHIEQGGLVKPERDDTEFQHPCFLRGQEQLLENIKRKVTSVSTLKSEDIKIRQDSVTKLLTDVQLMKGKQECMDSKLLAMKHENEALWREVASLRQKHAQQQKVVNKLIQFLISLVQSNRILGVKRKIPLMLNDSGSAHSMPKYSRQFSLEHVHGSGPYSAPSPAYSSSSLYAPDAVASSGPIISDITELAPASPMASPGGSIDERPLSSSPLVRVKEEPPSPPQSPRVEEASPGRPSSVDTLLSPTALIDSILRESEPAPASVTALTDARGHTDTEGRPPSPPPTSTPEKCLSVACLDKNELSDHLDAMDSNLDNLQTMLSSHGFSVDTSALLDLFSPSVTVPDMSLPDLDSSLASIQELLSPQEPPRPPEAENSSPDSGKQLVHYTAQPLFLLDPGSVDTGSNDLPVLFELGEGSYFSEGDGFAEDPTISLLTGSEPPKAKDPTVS
Chain of ELF1 (P32519 whole entry): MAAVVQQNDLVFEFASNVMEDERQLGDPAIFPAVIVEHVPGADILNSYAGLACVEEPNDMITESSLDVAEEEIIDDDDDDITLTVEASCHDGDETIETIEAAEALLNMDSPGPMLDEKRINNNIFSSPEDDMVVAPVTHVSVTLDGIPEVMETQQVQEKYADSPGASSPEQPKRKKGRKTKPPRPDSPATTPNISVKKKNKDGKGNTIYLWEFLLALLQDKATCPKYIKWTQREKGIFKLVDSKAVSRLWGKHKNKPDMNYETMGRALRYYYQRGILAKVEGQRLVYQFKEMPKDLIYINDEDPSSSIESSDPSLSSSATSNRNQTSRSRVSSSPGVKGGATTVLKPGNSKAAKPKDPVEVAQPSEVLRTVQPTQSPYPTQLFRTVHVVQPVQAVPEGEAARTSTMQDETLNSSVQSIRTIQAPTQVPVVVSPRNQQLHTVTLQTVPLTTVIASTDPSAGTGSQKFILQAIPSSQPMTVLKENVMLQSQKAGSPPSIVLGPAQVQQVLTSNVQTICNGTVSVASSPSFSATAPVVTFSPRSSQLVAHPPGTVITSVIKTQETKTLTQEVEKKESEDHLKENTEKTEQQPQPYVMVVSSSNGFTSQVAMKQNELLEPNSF
Chain of ETV1 (P50549 whole entry): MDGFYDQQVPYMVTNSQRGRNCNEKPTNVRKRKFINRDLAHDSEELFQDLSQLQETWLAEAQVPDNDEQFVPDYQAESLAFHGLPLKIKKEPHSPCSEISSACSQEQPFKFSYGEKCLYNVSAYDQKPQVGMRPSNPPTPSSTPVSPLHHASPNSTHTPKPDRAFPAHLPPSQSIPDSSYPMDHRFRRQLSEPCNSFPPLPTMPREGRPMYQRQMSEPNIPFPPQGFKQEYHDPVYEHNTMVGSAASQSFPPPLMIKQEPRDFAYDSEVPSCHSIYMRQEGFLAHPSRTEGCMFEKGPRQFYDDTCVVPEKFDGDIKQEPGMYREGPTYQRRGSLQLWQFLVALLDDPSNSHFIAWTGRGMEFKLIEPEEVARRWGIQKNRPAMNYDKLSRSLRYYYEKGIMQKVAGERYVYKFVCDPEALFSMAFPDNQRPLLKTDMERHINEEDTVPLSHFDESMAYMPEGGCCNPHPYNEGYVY
Chain of SPIB (Q01892 whole entry): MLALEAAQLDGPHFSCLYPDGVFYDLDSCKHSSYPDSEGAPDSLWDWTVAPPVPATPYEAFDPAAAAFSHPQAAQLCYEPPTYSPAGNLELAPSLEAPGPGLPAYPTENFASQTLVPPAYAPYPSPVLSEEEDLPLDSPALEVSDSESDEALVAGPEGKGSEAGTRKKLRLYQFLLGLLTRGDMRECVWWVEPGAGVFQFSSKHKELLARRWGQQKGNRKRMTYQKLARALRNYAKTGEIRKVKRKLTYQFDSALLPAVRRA

**Q.** With GTCTAG as the sequence, how does the binding signal (HSF1) read?
**A.** 1.48 fold enrichment (6-mer frequency, TF over GST control)

**Q.** For CGAAGA, which binding signal (HSF1) is on record?
**A.** 1.19 fold enrichment (6-mer frequency, TF over GST control)

**Q.** For CGGGCT, which binding signal (FLI1) is on record?
**A.** 1.05 fold enrichment (6-mer frequency, TF over GST control)

**Q.** What about the binding signal (GABPA) of the same sequence?
**A.** 1.05 fold enrichment (6-mer frequency, TF over GST control)

**Q.** What about the binding signal (ERG) of the same sequence?
**A.** 1.02 fold enrichment (6-mer frequency, TF over GST control)

**Q.** And the binding signal (ELF1)?
**A.** 1.04 fold enrichment (6-mer frequency, TF over GST control)

**Q.** And the binding signal (SPIB)?
**A.** 1.13 fold enrichment (6-mer frequency, TF over GST control)

**Q.** What about the binding signal (ELK3) of the same sequence?
**A.** 1.14 fold enrichment (6-mer frequency, TF over GST control)

**Q.** What about the binding signal (FEV) of the same sequence?
**A.** 1.01 fold enrichment (6-mer frequency, TF over GST control)

**Q.** And the binding signal (ELK4)?
**A.** 1.18 fold enrichment (6-mer frequency, TF over GST control)

**Q.** And the binding signal (ETV1)?
**A.** 1.07 fold enrichment (6-mer frequency, TF over GST control)

**Q.** What about the binding signal (ERF) of the same sequence?
**A.** 1.05 fold enrichment (6-mer frequency, TF over GST control)

**Q.** And the binding signal (ETV3L)?
**A.** 1.01 fold enrichment (6-mer frequency, TF over GST control)

**Q.** What about the binding signal (ETS2) of the same sequence?
**A.** 1.07 fold enrichment (6-mer frequency, TF over GST control)

**Q.** And the binding signal (SPDEF)?
**A.** 1.07 fold enrichment (6-mer frequency, TF over GST control)

Reference: publication PMC7862700, “An all-to-all approach to the identification of sequence-specific readers for epigenetic DNA modifications on cytosine”
